Source: PubChem
Rows were chosen to be rich in hits. Some 11% of all compounds tested hit in one or more screens of this group.
Tau FP inhib – qHTS for Inhibitors of Tau Fibril Formation, Fluorescence Polarization | K18 P301L tau heparin fibrillization, Alexa594 FP, 6 h | 0.39% of 280,000 active | Potency, µM (titrated, usually from 57.7 µM), actives largely listed as inhibitors | Microtubule-associated protein tau (Homo sapiens), P10636; note: nearly all actives have a fitted effect of over 55% in size
Target sequence (P10636 561-689 P618L limits assumed): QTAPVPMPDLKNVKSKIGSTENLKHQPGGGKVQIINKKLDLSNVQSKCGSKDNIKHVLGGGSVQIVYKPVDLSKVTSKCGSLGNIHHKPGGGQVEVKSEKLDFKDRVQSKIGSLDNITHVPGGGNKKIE
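Steps: dispense K18 P301L tau (15 uM plus 0.24 uM Alexa 594 tracer, final) in pH 7 sodium acetate; add compound; add heparin (20 uM final); incubate 6 hr, 37 C; add ThT (30 uM final); after 1 hr ambient, read FP.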
Tau fibril ThT – qHTS for Inhibitors of Tau Fibril Formation, Thioflavin T Binding; recombinant tau K18 P301L, heparin-induced fibrillization, ThT fluorescence; Microtubule-associated protein tau (Homo sapiens), P10636; 2.1% of 270,000 active; Potency, µM (doses to about 57.4 µM), actives largely listed as inhibitors; note: nearly all actives have a fitted effect of over 55% in size
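In this qHTS, human K18 P301L tau is incubated with compound and heparin for 6 hr at 37 C, and Thioflavin T fluorescence then reports fibril load.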
Tau fluor counter – Counterscreen qHTS for Inhibitors of Tau Fibril Formation, Fluorescence Polarization; tau K18 P301L (four-repeat tau fragment) Alexa594 fluorescence, heparin fibrillization; Potency, µM (doses to about 57.7 µM); 0.93% of 280,000 active; AID 1463, 2008; note: nearly all actives have a fitted effect of over 55% in size
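Human K18 P301L tau (15 uM unlabeled plus 0.24 uM Alexa 594-labeled, final) in 100 mM sodium acetate pH 7 was mixed with compound and 20 uM heparin and incubated 6 hr at 37 C.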
FBPA coupling cs – qHTS Assay for Inhibitors of Fructose-1,6-bisphosphate Aldolase from Giardia Lamblia: Coupling assay counterscreen. coupling enzyme system counterscreen, AmpLite Red fluorescence. activity change, negative = inhibition, % at 58.2 µM, hits read low. 0.67% of 290,000 active. AID 2472, 2010; in the data active = activity change below about -30%
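Counterscreen of the coupled detection system alone, without aldolase: glyceraldehyde-3-phosphate coupling enzymes plus AmpLite Red readout. Compounds at 57.5 uM final, 10 min RT preincubation, 20 min RT reaction, fluorescence 525/598 nm.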
G9a block – qHTS Assay for Inhibitors of Histone Lysine Methyltransferase G9a | G9a H3K9 monomethylation, AlphaScreen, 2 h | Potency, µM (titrated, usually from 102 µM), most hits filed as inhibitors | 8.8% of 350,000 active | AID 504332, 2011; note: nearly all actives have a fitted effect of over 75% in size
Target sequence (Q96KQ7 913-1193 limits assumed): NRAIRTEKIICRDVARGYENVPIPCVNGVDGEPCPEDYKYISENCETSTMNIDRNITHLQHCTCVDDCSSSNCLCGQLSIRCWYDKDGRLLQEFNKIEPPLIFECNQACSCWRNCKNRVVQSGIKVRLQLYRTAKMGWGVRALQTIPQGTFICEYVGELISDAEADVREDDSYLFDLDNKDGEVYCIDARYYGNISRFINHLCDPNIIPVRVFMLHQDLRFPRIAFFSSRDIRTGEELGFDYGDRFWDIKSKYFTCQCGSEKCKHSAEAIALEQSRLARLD
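AlphaScreen read-out: biotin-H3K9 peptide (500 nM) methylation by 20 nM enzyme with 20 uM SAM, 2 h at room temperature after 15 min compound preincubation; anti-monomethyl H3K9 antibody plus donor/acceptor beads, 10 min dark.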
Sfp PPTase inh – qHTS Assay for Inhibitors of Bacillus subtilis Sfp phosphopantetheinyl transferase (PPTase); Potency, µM, most hits filed as inhibitors; 3.5% of 310,000 active; Biochemical Sfp PPTase activity, qHTS; 4'-phosphopantetheinyl transferase ffp (Bacillus subtilis), Q9F4F7;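 note: the enzyme is Sfp with the accession as filed and its product quenches rhodamine fluorescence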
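Reaction rates are the 30-min fluorescence difference (ex 525, em 598 nm) in wells containing 15 nM Sfp, 5 uM rhodamine-CoA and 12.5 uM BHQ-2-YbbR at pH 7.6 with 10 mM MgCl2.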
Numbers stand for hits; 0 = inactive; ? = inconclusive; - = not tested or not shown; [ ] = another dose, or the depositor's remark. Unless noted, calls come from the whole dose curve; as a rule, active = well fitted curve in the direction sought with a large enough effect; inconclusive = small, poorly fitted or top-dose-only effect, or another doubt; inactive = no such curve, though single readings can be large; an effect the other way counts as inactive or inconclusive.

SMILES | Tau FP inhib | Tau fibril ThT | Tau fluor counter | FBPA coupling cs | G9a block | Sfp PPTase inh
O=S(=O)(c1ccc(F)cc1)c1snnc1-c1ccccc1 | 0 | ? | 0 | -30 | 0 | 0
COC(=O)[C@@H](N)Cc1ccc(O)c(O)c1 | 0 | ? | 0 | - | 0 | 56µM
CCCCCCC(=O)Nc1nc(C)c(-c2csc(Nc3cc(Cl)ccc3C)n2)s1 | 0 | ? | ? | 0 | 0[0.501 µM] | 0
O=C(c1ccco1)N1CCC2(CC1)CN(c1ccccn1)C2 | - | - | - | 0 | 0[12.7 µM] | 0
CC(C)c1nnc(NC(=O)c2cccc(NC(=O)C(F)(F)F)c2)s1 | 0 | 0 | 0 | 0 | 12.6µM | ?
CCN(c1ccccc1)S(=O)(=O)c1cc(C(=O)OC(C)C(=O)Nc2ccc3c(c2)OCCO3)ccc1C (centres undefined) | 0 | 0 | ? | 0 | 39.8µM | 0
Cn1cnnc1SCc1ccccc1 | 0 | 0 | 0 | 0 | 1.3µM | 0
Cc1ccc(/C=c2\sc3n(c2=O)CN(c2cccc(Br)c2)CN=3)o1 | 0 | ? | 0 | 0 | ? | 20µM
C/C(=N\Nc1cccc([N+](=O)[O-])c1)c1cc2ccccc2o1 | 0 | ? | ? | 0 | 0 | 0
COc1ccc(CCNC(=O)c2cc(Sc3cccc(Cl)c3)nc3ccccc23)cc1OC | 0 | 0 | 0 | - | 0 | -
COc1ccc(N=C2C(=Nc3ccc(OC)cc3)N(c3ccc(OC)cc3)C(=S)N2C)cc1 | 0 | ? | ? | 0 | 5.01µM | 0
O=C1CC(/C=C/c2ccccn2)=Nc2ccccc2N1 | 0 | ? | 0 | 0 | 44.7µM | 0
O=C(O)CN1C(=O)C2C3CC(C2C1=O)C1C(c2ccc(F)cc2)c2sc(=O)[nH]c2SC31 (centres undefined) | 0 | ? | 0 | 0 | 45µM | 45µM
O=C(O)c1cccc(NC2=C(N3CCOCC3)C(=O)c3ccccc3C2=O)c1 | ? | 32µM | ? | 0 | 2.8µM | 0
Nc1c(C(=O)N2CCOCC2)sc2nc3c(cc12)CCCC3 | - | - | - | 0 | ? | 0
CSCC[C@H](NC(=O)N1CCn2c1nc1ccccc12)C(=O)NCc1ccc(C)cc1 | - | - | - | - | 31.6µM | 0
COC(=O)c1ccc(Nc2ncnc3c2nc2n3CCCC2)cc1 | 0 | 0 | 0 | - | 0 | -
Cc1ccc(S(=O)(=O)c2nc(NN(C)C)sc2Cl)cc1 | 0 | 0 | 0 | 0 | ? | 0
COCCn1nnnc1C(c1cc2c(C)cc(C)cc2[nH]c1=O)N1CCCCCC1 (centres undefined) | ? | ? | 0 | 0 | 0[0.0925 µM] | 0
COc1ccc2c(c1)c(C(=O)CN1CCc3ccccc3C1)c(C)n2C | 0 | 0 | 0 | 0 | 44.7µM | 0
COCCN(C(=O)COC(=O)C(c1ccccc1)c1ccccc1)c1c(N)n(Cc2ccccc2)c(=O)[nH]c1=O | - | - | - | - | 0 | -
Cc1cccc(C)c1NC(=O)c1cccnc1 | - | - | - | 0 | 0[0.501 µM] | 0
Cc1ccccc1NC(=O)/C(=C\c1cccs1)NC(=O)c1ccccc1 | 0 | 0 | 0 | 0 | 0 | 0
O=C1CC(/C=C/c2ccc([N+](=O)[O-])cc2)=Nc2ccccc2N1 | 0 | 3.98µM | ? | 0 | - | 22.4µM
CN1CC(=O)N(CC(=O)Nc2ccc(OC(F)(F)F)cc2)c2ccccc2C1=O | 0 | 0 | 0 | - | 0 | -
CCCn1c(=S)[nH]c2cc(C(=O)N3CCN(C4CCCCC4)CC3)ccc2c1=O | - | - | - | 0 | 0 | 0
